Compounds with a hit are over-represented: about 19% of the library has one in this group of screens.
DT40 TDP1 CPT = DT40-hTDP1 cell growth loss with CPT | AID 686979 | hit rate 12% among 420,000 | Potency, µM (titrated, usually from 46.2 µM), hits mostly inhibitors | chicken DT40 Tdp1-/-;hTDP1 cells + 20 nM CPT, ATP luminescence, 48 h; note: nearly all actives have a fitted effect of over 55% in size
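Chicken DT40 Tdp1-/- cells complemented with human TDP1, 400 cells/well, exposed to compounds plus 20 nM camptothecin for at least 48 h at 37 C; viability read as ATP content by CellTiter-Glo luminescence.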
TDP1 cell noCPT = qHTS for Inhibitors of human tyrosyl-DNA phosphodiesterase 1 (TDP1): qHTS in cells in absence of CPT; DT40 Tdp1-/- hTDP1 cells, no CPT, ATP luminescence, 48 h; hit rate 15% among 420,000; Potency, µM (top dose mostly 46.2 µM), actives largely listed as inhibitors; note: nearly all actives have a fitted effect of over 55% in size
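DT40 Tdp1-/-;hTDP1 cells, no CPT (DMSO vehicle only), 400 cells/well; compounds pin-transferred; ≥48 hr, 37 °C; CellTiter-Glo 30 min RT dark, luminescence read.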
RORgamma inh = inhibitors of mouse ROR gamma transcriptional activity; AID 2551; hit rate 5.4% among 310,000; Potency, µM (top dose mostly 53.6 µM), usual class: inhibitors; Drosophila S2 Gal4-RORgamma UAS-luciferase reporter, 20 h; note: nearly all actives have a fitted effect of over 60% in size
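Using a luciferase readout, inhibitors were identified by reduced reporter activity in Drosophila cells coexpressing a copper-inducible Gal4–ROR gamma fusion and UAS-driven Photinus luciferase, incubated 20 hr after 700 uM copper sulfate.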
TDP1 inh = inhibitors of human tyrosyl-DNA phosphodiesterase TDP1; Potency, µM (doses to about 130 µM), most hits filed as inhibitors; recombinant TDP1, AlphaScreen DNA substrate cleavage; Q9NUW8; hit rate 0.28% among 350,000; note: nearly all actives have a fitted effect of over 40% in size
Target sequence (Q9NUW8 whole entry, looked up): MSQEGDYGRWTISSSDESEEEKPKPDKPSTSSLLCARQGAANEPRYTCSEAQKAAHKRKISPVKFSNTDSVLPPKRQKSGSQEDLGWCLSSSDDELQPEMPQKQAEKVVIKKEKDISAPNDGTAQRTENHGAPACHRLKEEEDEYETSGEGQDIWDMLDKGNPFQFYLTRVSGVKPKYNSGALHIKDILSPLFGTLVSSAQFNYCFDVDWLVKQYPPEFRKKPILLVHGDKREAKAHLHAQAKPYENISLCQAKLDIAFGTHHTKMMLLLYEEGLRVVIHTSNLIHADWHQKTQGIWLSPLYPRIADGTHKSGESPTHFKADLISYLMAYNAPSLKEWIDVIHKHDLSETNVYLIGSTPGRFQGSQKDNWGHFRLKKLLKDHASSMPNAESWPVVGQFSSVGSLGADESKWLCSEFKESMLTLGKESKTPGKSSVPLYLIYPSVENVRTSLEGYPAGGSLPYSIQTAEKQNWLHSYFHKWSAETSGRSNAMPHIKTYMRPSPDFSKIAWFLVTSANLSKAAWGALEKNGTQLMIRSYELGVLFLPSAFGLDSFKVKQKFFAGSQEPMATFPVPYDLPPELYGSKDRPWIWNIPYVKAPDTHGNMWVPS
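Compounds were preincubated with Tdp1 (1 nM final) for 15 min at room temperature before substrate (15 nM final) started a 5 min reaction; beads (10 ug/ml final) were then added for 10 min before AlphaScreen detection.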
Gal4-VP16 FLuc = counter-screen for ROR gamma inhibitors: Gal4-VP16 reporter; Drosophila S2 Gal4-VP16 UAS-luciferase, luminescence, 20 h; Potency, µM (titrated, usually from 53.6 µM), usual class: inhibitors; hit rate 3.5% among 310,000; AID 2546;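 note: Gal4-VP16 expression switched on by copper sulfate through the metallothionein promoter; nearly all actives have a fitted effect of over 50% in size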
Each line names hits and unclear results; the compound was inactive in the other large screens. Calls come from the whole dose curve; as a rule, active = well fitted curve in the direction sought with a large enough effect; inconclusive = small, poorly fitted or top-dose-only effect, or another doubt; inactive = no such curve, though single readings can be large; an effect the other way counts as inactive or inconclusive.

O=C(N/N=C/c1ccc2c(c1)OCO2)c1sc2cccc(Cl)c2c1Cl	DT40 TDP1 CPT inconclusive, TDP1 cell noCPT inconclusive, RORgamma inh inconclusive, Gal4-VP16 FLuc inconclusive
O=C1c2ccccc2N2C(=O)c3ccccc3C2N1O (centres undefined)	RORgamma inh inconclusive, Gal4-VP16 FLuc inconclusive
CC1=CC(C)(C)Nc2ccc(OC(=O)CCN3C(=O)c4ccccc4C3=O)cc21	DT40 TDP1 CPT 3.3µM, TDP1 cell noCPT 3.7µM, RORgamma inh inconclusive, Gal4-VP16 FLuc 5.6µM
c1ccc(COc2ccc(-c3cc4nc(NCc5ccc6c(c5)OCO6)ccn4n3)cc2)cc1	DT40 TDP1 CPT 18µM, TDP1 cell noCPT 7.3µM (no result: RORgamma inh, TDP1 inh, Gal4-VP16 FLuc)
O=S(=O)(c1ccc(NC(=S)N2CCN(c3ccccc3F)CC2)cc1)N1CCOCC1	DT40 TDP1 CPT inconclusive, TDP1 cell noCPT 18.4µM, Gal4-VP16 FLuc inconclusive
COc1ccc(/C=C/C(=O)Nc2cc(C)nn2-c2nc3ccccc3[nH]2)cc1	DT40 TDP1 CPT inconclusive, TDP1 cell noCPT 18µM, RORgamma inh 1.8µM, Gal4-VP16 FLuc 2.5µM
O=C(NCc1ccccc1)C(c1ccncc1)n1c(=O)c(-c2ccco2)nc2ccccc21 (centres undefined)	none (no result: RORgamma inh, TDP1 inh, Gal4-VP16 FLuc)
CCn1c(C(=O)N2CCC(C(=O)NCc3ccc4c(c3)OCO4)CC2)cc2sccc21	DT40 TDP1 CPT 23µM, TDP1 cell noCPT 15µM, RORgamma inh inconclusive
CCCC[N+](CC#CCO)(CC#Cc1ccccc1)CCCC	DT40 TDP1 CPT inconclusive, TDP1 cell noCPT 9.2µM
CCOC(=O)c1c(NC(=O)c2ccc(N3C(=O)[C@@H]4[C@H](C3=O)[C@H]3C=C[C@@H]4C3)cc2)sc2c1CC(C)CC2 (some centres undefined)	TDP1 cell noCPT 1.2µM
Cc1ccccc1N(CC(=O)Nc1ccc(F)cc1)S(C)(=O)=O	none
COC(=O)C1C(=O)c2c([nH]c(C(=O)OC3CCCC3C)c2C)CC1C (centres undefined)	DT40 TDP1 CPT 16µM, TDP1 cell noCPT 13µM, RORgamma inh inconclusive
O=[N+]([O-])c1ccc2nc(N3CCCC3)sc2c1	DT40 TDP1 CPT inconclusive, TDP1 cell noCPT 18µM (no result: TDP1 inh)
CCOc1ccc(-c2nc(C)c(C(C)=O)n2O)cc1	Gal4-VP16 FLuc 25µM
O=C(CCN1CCc2ccccc2C1)c1ccc2c(c1)OCCO2	DT40 TDP1 CPT 5.8µM, TDP1 cell noCPT 3.7µM, RORgamma inh 3.2µM, Gal4-VP16 FLuc 4.5µM
COC(=O)c1ccc(N2CN=C(c3ccc(C)cc3)NC2=S)cc1	none
Cc1nc(CCNC(=O)c2cccs2)cs1	none
Cn1c(SCC(=O)NCc2ccco2)nnc1-c1ccccc1	none
Cc1ccc(S(=O)(=O)Oc2cccc([N+](=O)[O-])c2)cc1	DT40 TDP1 CPT 10µM, TDP1 cell noCPT inconclusive (no result: RORgamma inh, TDP1 inh, Gal4-VP16 FLuc)
COc1ccccc1NC(=O)c1c(C)cc(C)nc1SCC(=O)Nc1cccc(C)c1	DT40 TDP1 CPT inconclusive, TDP1 cell noCPT inconclusive (no result: RORgamma inh, Gal4-VP16 FLuc)
CC(=NNc1ccc([N+](=O)[O-])cn1)c1ccccc1	none (no result: RORgamma inh, TDP1 inh, Gal4-VP16 FLuc)
C=CCC[C@@H](Cc1ccc(F)cc1)C(=O)OC[C@@H](Cc1c[nH]c2ccccc12)NC(=O)[C@@H](CC=C)CC(=O)N[C@@H](CO)Cc1ccccc1	DT40 TDP1 CPT 23.1µM, TDP1 cell noCPT inconclusive (no result: RORgamma inh, Gal4-VP16 FLuc)
CCOC(=O)c1c(NC(=O)CCS(=O)(=O)c2ccccc2)sc2c1CCN(C(C)C)C2	DT40 TDP1 CPT 4.1µM, TDP1 cell noCPT 4.1µM
COc1ccc(CCN2CC(C(=O)N(C)CCc3cn[nH]c3)CCC2=O)cc1 (centres undefined)	none (no result: TDP1 inh)
O=C(NCCc1csc(-c2ccc(Cl)cc2)n1)c1cccs1	DT40 TDP1 CPT inconclusive, TDP1 cell noCPT 16µM (no result: RORgamma inh, Gal4-VP16 FLuc)
COc1ccc(Cc2nnc(SCC(=O)Nc3c(C)cccc3C)[nH]c2=O)cc1	DT40 TDP1 CPT inconclusive, TDP1 cell noCPT 9.2µM (no result: RORgamma inh, Gal4-VP16 FLuc)
COc1ccccc1NC(=O)C(Sc1ccccc1)c1ccccc1 (centres undefined)	DT40 TDP1 CPT 21µM, TDP1 cell noCPT inconclusive, TDP1 inh inconclusive, Gal4-VP16 FLuc inconclusive
COCCNC(=S)NNC(=O)CSCc1ccc(Cl)cc1Cl	TDP1 cell noCPT inconclusive, RORgamma inh 10µM
COc1ccccc1C(CNC(=O)CSc1ccc2ccccc2c1)N(C)C (centres undefined)	DT40 TDP1 CPT inconclusive, TDP1 cell noCPT inconclusive
O=C(NNC(=S)Nc1ccccc1)c1cc(-c2cccnc2)nc2ccccc12	none
COc1cc2c(cc1OC)C(c1ccccc1)N(C(=O)c1cccc(S(C)(=O)=O)c1)CC2 (centres undefined)	TDP1 cell noCPT inconclusive
Cc1ccc(-c2csc3ncnc(N4CCN(C(=O)c5ccco5)CC4)c23)cc1	DT40 TDP1 CPT inconclusive, TDP1 cell noCPT inconclusive (no result: RORgamma inh, Gal4-VP16 FLuc)
O=C(Cn1nc(Cl)nc1Cl)c1ccc2c(c1)OCCO2	DT40 TDP1 CPT 5.2µM, TDP1 cell noCPT 13µM
CN(C(=O)COC(=O)CSc1ccc([N+](=O)[O-])cc1)c1ccccc1	DT40 TDP1 CPT 23µM, TDP1 cell noCPT 29µM (no result: RORgamma inh, Gal4-VP16 FLuc)
Cc1cc(C)c(S(=O)(=O)Nc2nnc(C)s2)c(C)c1	DT40 TDP1 CPT 15µM, TDP1 cell noCPT 18µM
Cc1ccc(S(=O)(=O)N2CCCCC2)cc1C(=O)N(C)CC(=O)Nc1ccc(Cl)c(C(F)(F)F)c1	DT40 TDP1 CPT inconclusive, TDP1 cell noCPT inconclusive, Gal4-VP16 FLuc inconclusive

Screening results: PubChem, National Center for Advancing Translational Sciences (NCATS)
